# From PubChem BioAssay (EPA / NIEHS)
# Calls of active or inactive are those of the source. Rule for the calls: active = hit-call score of the fitted dose curve at least 0.9, where 1 is the maximum; inactive = score below 0.9.
# Legend:
# Settings in all cases: mRNA level, 48 h; actives raise or lower the signal
# [1] = read-out: Cytochrome P450 (CYP24A1), CYP24A1 (gene 1591); assay: LTEA_HepaRG_CYP24A1: Life Technologies and Expression Analysis (LTEA) Assay for Cytochrome P450 (CYP24A1) using HepaRG (AID 2283478)
# Procedure, shortened: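 mRNA of CYP24A1 quantified by TaqMan qRT-PCR (ACTB/GAPDH/POLR2A normalization) after 48 h chemical exposure of HepaRG cells, top concentration 100 uM, half-log steps, 0.5% DMSO vehicle, duplicates. Curves fitted bidirectionally against DMSO baseline.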
# [2] = read-out: Cytochrome P450 (CYP1A2), CYP1A2 (gene 1544); assay: LTEA_HepaRG_CYP1A2: Life Technologies and Expression Analysis (LTEA) Assay for Cytochrome P450 (CYP1A2) using HepaRG (AID 2283479)
# Procedure, shortened: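 CYP1A2 transcript measured by TaqMan qRT-PCR against three housekeeping genes after 48-hour chemical exposure of HepaRG cells. Eight-point half-log series topping at 100 uM in 0.5% DMSO, duplicates; gain or loss fitted relative to vehicle.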
# [3] = read-out: Cytochrome P450 (CYP2B6), CYP2B6 (gene 1555); assay: LTEA_HepaRG_CYP2B6: Life Technologies and Expression Analysis (LTEA) Assay for Cytochrome P450 (CYP2B6) using HepaRG (AID 2283481)
# Procedure, shortened: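 CYP2B6 transcript level quantified by qRT-PCR against three housekeeping genes, fitted bidirectionally relative to DMSO. HepaRG cultures received chemicals for 48 h, 8-point half-log series from 100 uM in 0.5% DMSO, duplicate wells, serum-free induction medium.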
# [4] = read-out: CYP2C8 (gene 1558); assay: LTEA_HepaRG_CYP2C8: Life Technologies and Expression Analysis (LTEA) Assay for CYP2C8 using HepaRG (AID 2283483)
# Procedure, shortened: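 CYP2C8 expression measured by TaqMan qRT-PCR and normalized to three housekeeping genes. HepaRG cultures were treated for 48 h with an eight-point half-log series topping at 100 uM, vehicle 0.5% DMSO, duplicates; fitted both directions against DMSO.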
# [5] = read-out: CYP2C9 (gene 1559); assay: LTEA_HepaRG_CYP2C9: Life Technologies and Expression Analysis (LTEA) Assay for CYP2C9 using HepaRG (AID 2283484)
# Procedure, shortened: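 CYP2C9 transcript level, quantified by TaqMan qRT-PCR against three housekeeping genes, was fitted bidirectionally relative to 0.5% DMSO. HepaRG cultures were treated 48 h, in duplicate, at eight half-log concentrations topping at 100 uM.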
# [6] = read-out: CYP2E1 (gene 1571); assay: LTEA_HepaRG_CYP2E1: Life Technologies and Expression Analysis (LTEA) Assay for CYP2E1 using HepaRG (AID 2283485)
# Procedure, shortened: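 CYP2E1 transcript measured by Fluidigm qRT-PCR against three housekeeping genes in human HepaRG cells treated 48 h (top 100 uM, half-log steps, 0.5% DMSO vehicle). Gain or loss fitted relative to DMSO baseline.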
# [7] = read-out: CYP4A11 (gene 1579); assay: LTEA_HepaRG_CYP4A11: Life Technologies and Expression Analysis (LTEA) Assay for CYP4A11 using HepaRG (AID 2283486)
# Procedure, shortened: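 Readout is CYP4A11 transcript level by qRT-PCR, normalized to three housekeeping genes and fitted bidirectionally against 0.5% DMSO. Human HepaRG cells were treated 48 h, in duplicate, with an 8-point half-log series topping at 100 uM.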
# [8] = read-out: Cytochrome P450 3A4 (Homo sapiens) (UniProt P08684); assay: LTEA_HepaRG_CYP3A4: Life Technologies and Expression Analysis (LTEA) Assay for CYP3A4 using HepaRG (AID 2283487)
# Procedure, shortened: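 Differentiated HepaRG cells in serum-free induction medium exposed in duplicate for 48 h to 8 half-log concentrations up to 100 uM in 0.5% DMSO. CYP3A4 mRNA measured by qRT-PCR normalized to ACTB, GAPDH and POLR2A; bidirectional fit versus DMSO.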
# [9] = read-out: Pro-epidermal growth factor (Homo sapiens) (UniProt P01133); assay: LTEA_HepaRG_EGF: Life Technologies and Expression Analysis (LTEA) Assay for Epidermal growth factor (EGF) using HepaRG (AID 2283489)
# Procedure, shortened: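 EGF transcript measured by Fluidigm TaqMan qRT-PCR with three housekeeping genes for normalization, 48 h after dosing HepaRG cultures in duplicate (top 100 uM, half-log steps, 0.5% DMSO vehicle). Gain or loss relative to DMSO fitted.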
# [10] = read-out: Early growth response protein 1 (EGR1) transcription factor, EGR1 (gene 1958); assay: LTEA_HepaRG_EGR1: Life Technologies and Expression Analysis (LTEA) Assay for Early growth response protein 1 (EGR1) transcription factor using HepaRG (AID 2283490)
# Procedure, shortened: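 EGR1 transcript levels quantified by qRT-PCR (Fluidigm arrays) against three housekeeping genes after 48 h chemical exposure of HepaRG cells. Eight-point half-log series topping at 100 uM, 0.5% DMSO vehicle, analyzed for gain or loss.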
# [11] = read-out: Ezrin (EZR), EZR (gene 7430); assay: LTEA_HepaRG_EZR: Life Technologies and Expression Analysis (LTEA) Assay for Ezrin (EZR) using HepaRG (AID 2283491)
# Procedure, shortened: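 Differentiated human HepaRG cells, 48 h after plating, were exposed in serum-free induction medium for 48 hours to eight half-log concentrations up to 100 uM in 0.5% DMSO. EZR mRNA was measured by TaqMan qRT-PCR, normalized to ACTB, GAPDH and POLR2A, and fitted bidirectionally against DMSO.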
# [12] = read-out: Cytochrome P450 3A7 (Homo sapiens) (UniProt P24462); assay: LTEA_HepaRG_CYP3A7: Life Technologies and Expression Analysis (LTEA) Assay for CYP3A7 using HepaRG (AID 2283492)
# Procedure, shortened: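 CYP3A7 transcript measured by qRT-PCR (ACTB, GAPDH, POLR2A normalization) after 48 h chemical exposure of HepaRG cells in duplicate. Eight half-log concentrations, maximum 100 uM, 0.5% DMSO vehicle; bidirectional curve fitting against DMSO baseline.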
# [13] = read-out: CYP3A5 (gene 1577); assay: LTEA_HepaRG_CYP3A5: Life Technologies and Expression Analysis (LTEA) Assay for CYP3A5 using HepaRG (AID 2283493)
# Procedure, shortened: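 mRNA levels were quantified by qRT-PCR on Fluidigm arrays and normalized to three housekeeping genes. Differentiated HepaRG cells received 48 h exposure (top 100 uM, half-log steps, 0.5% DMSO vehicle, duplicate); bidirectional fitting versus DMSO.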
# [14] = read-out: Fatty Acid-Binding Protein 1 (FABP1), FABP1 (gene 2168); assay: LTEA_HepaRG_FABP1: Life Technologies and Expression Analysis (LTEA) Assay for Fatty Acid-Binding Protein 1 (FABP1) using HepaRG (AID 2283494)
# Procedure, shortened: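 FABP1 expression by TaqMan qRT-PCR, normalised to three housekeeping genes, in HepaRG cells after 48 h chemical treatment. Eight-point half-log series topping at 100 uM in 0.5% DMSO, duplicates; gain or loss fitted relative to vehicle.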
# [15] = read-out: Cytochrome P450 4A22 (Homo sapiens) (UniProt Q5TCH4); assay: LTEA_HepaRG_CYP4A22: Life Technologies and Expression Analysis (LTEA) Assay for Cytochrome P450 4A22 (CYP4A22) using HepaRG (AID 2283495)
# Procedure, shortened: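 Gene expression measured by qRT-PCR against three housekeeping genes (ACTB, GAPDH, POLR2A), with gain or loss fitted relative to 0.5% DMSO vehicle. HepaRG cultures received 48 h chemical treatment, top concentration 100 uM, half-log steps, duplicate wells.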
# [16] = read-out: Cytochrome P450 7A1 (Homo sapiens) (UniProt P22680); assay: LTEA_HepaRG_CYP7A1: Life Technologies and Expression Analysis (LTEA) Assay for Cytochrome P450 7A1 (CYP7A1) using HepaRG (AID 2283496)
# Procedure, shortened: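 HepaRG, 48 h exposure, 8-pt half-log series from 100 uM, 0.5% DMSO vehicle, duplicates. Readout: TaqMan qRT-PCR mRNA vs three housekeeping genes; bidirectional curve fit against DMSO baseline.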
# [17] = read-out: Glutathione S-Transferase (GSTA2), GSTA2 (gene 2939); assay: LTEA_HepaRG_GSTA2: Life Technologies and Expression Analysis (LTEA) Assay for Glutathione S-Transferase (GSTA2) using HepaRG (AID 2283497)
# Procedure, shortened: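 GSTA2 transcript levels came from Fluidigm TaqMan qRT-PCR normalized to three housekeeping genes, fitted in both directions against DMSO. HepaRG cultures received chemicals for 48 h in serum-free induction medium (0.5% DMSO), 8 half-log concentrations up to 100 uM, duplicate.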
# [18] = read-out: Cytochrome P450 2C19 (Homo sapiens) (UniProt P33261); assay: LTEA_HepaRG_CYP2C19: Life Technologies and Expression Analysis (LTEA) Assay for CYP2C19 using HepaRG (AID 2283482)
# Procedure, shortened: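 CYP2C19 transcript levels by qRT-PCR, normalized to three housekeeping genes, in HepaRG cells after 48 h chemical exposure. Eight-point half-log series topping at 100 uM, 0.5% DMSO vehicle. Increases and decreases both fitted against DMSO.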
# [19] = read-out: DNA damage-inducible transcript 3 (DDIT3), DDIT3 (gene 1649); assay: LTEA_HepaRG_DDIT3: Life Technologies and Expression Analysis (LTEA) Assay for DNA damage-inducible transcript 3 (DDIT3) using HepaRG (AID 2283488)
# Procedure, shortened: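 DDIT3 transcript was quantified by qRT-PCR with ACTB/GAPDH/POLR2A normalization after 48 h chemical treatment of differentiated HepaRG cells in 0.5% DMSO. Dosing was eight-point, half-log, top 100 uM, duplicate wells. Curves fitted bidirectionally versus DMSO.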
# Sequence of Cytochrome P450 3A7 (Homo sapiens) (P24462 whole entry, looked up): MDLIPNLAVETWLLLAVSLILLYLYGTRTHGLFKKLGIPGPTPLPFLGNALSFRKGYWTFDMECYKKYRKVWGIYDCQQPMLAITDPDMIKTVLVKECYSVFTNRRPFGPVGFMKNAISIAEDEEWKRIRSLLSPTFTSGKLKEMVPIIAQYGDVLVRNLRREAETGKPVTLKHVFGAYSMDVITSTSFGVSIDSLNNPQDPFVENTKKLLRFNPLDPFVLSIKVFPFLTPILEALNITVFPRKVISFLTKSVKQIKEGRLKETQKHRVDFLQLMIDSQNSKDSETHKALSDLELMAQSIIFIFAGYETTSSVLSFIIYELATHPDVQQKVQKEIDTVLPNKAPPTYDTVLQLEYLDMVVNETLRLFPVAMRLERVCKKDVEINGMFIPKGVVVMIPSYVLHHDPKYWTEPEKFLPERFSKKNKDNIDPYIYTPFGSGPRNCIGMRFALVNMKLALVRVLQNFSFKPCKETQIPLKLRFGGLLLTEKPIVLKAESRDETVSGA
# Sequence of Cytochrome P450 3A4 (Homo sapiens) (P08684 whole entry, looked up): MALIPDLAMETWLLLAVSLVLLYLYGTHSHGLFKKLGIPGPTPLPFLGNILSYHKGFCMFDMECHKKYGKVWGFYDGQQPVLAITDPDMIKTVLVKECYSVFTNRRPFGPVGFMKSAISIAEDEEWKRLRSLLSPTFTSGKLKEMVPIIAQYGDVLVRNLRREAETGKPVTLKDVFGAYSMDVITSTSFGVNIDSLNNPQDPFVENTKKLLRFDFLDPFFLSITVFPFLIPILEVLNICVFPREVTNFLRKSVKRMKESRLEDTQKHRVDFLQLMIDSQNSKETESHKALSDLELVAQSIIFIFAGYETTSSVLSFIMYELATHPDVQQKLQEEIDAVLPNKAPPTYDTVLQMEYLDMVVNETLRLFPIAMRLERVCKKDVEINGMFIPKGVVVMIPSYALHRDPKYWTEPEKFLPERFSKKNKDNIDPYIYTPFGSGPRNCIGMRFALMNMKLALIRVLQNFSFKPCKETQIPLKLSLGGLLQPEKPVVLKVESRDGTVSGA
# Sequence of Cytochrome P450 2C19 (Homo sapiens) (P33261 whole entry, looked up): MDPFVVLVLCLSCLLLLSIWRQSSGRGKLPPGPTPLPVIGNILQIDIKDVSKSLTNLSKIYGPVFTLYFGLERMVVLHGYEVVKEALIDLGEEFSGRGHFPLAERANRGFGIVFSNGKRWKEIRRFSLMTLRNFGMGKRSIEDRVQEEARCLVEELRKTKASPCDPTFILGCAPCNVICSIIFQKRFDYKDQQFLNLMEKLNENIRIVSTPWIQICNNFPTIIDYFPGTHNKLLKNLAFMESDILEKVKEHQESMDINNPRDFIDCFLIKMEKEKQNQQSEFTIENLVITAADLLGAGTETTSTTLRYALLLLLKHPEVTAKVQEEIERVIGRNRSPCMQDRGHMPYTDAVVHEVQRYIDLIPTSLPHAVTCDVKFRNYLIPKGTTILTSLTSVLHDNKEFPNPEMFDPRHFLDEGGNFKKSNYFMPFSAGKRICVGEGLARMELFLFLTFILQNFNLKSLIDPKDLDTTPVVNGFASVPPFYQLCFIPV
smiles,measurement,setting,value
O=C(O)C1(C(=O)Nc2ccc(Cl)cc2Cl)CC1,outcome,[1],inactive
same,outcome,[2],inactive
same,AC50,[3],66.9 µM (active)
same,AC50,[4],82.6 µM (active)
same,AC50,[5],71.9 µM (active)
same,AC50,[6],63.5 µM (active)
same,AC50,[7],84.8 µM (active)
same,AC50,[8],75.4 µM (active)
same,AC50,[9],31.6 µM (active)
same,AC50,[10],50 µM (active)
same,outcome,[11],inactive
same,AC50,[12],91 µM (active)
same,outcome,[13],inactive
same,AC50,[14],77.5 µM (active)
same,AC50,[15],80.7 µM (active)
same,AC50,[16],77.8 µM (active)
same,AC50,[17],48.8 µM (active)
S=C([S-])NCCNC(=S)[S-].[Mn+2],outcome,[1],inactive
same,AC50,[2],0.654 µM (active)
same,AC50,[3],2.35 µM (active)
same,AC50,[4],2.31 µM (active)
same,AC50,[5],2.23 µM (active)
same,AC50,[6],3.82 µM (active)
same,AC50,[7],3.33 µM (active)
same,AC50,[8],3.36 µM (active)
same,AC50,[9],5.3 µM (active)
same,AC50,[10],6.62 µM (active)
same,outcome,[11],inactive
same,AC50,[12],3.49 µM (active)
same,AC50,[13],3.47 µM (active)
same,AC50,[14],3.58 µM (active)
same,AC50,[15],3.6 µM (active)
same,AC50,[16],4.73 µM (active)
same,AC50,[17],2.38 µM (active)
CCOC(=O)C(C)Oc1ccc(Oc2nc3ccc(Cl)cc3o2)cc1 (stereo not given),outcome,[1],inactive
same,outcome,[2],inactive
same,AC50,[3],3.22 µM (active)
same,outcome,[4],inactive
same,AC50,[5],19.6 µM (active)
same,AC50,[6],35.6 µM (active)
same,outcome,[7],inactive
same,outcome,[8],inactive
same,outcome,[9],inactive
same,outcome,[10],inactive
same,outcome,[11],inactive
same,outcome,[12],inactive
same,outcome,[13],inactive
same,outcome,[14],inactive
same,outcome,[15],inactive
same,AC50,[16],19.9 µM (active)
same,AC50,[17],38.3 µM (active)
CC(=O)S[C@@H]1CC2=CC(=O)CC[C@]2(C)[C@H]2CC[C@@]3(C)[C@@H](CC[C@@]34CCC(=O)O4)[C@H]12,outcome,[1],inactive
same,AC50,[3],52.6 µM (active)
same,AC50,[18],78.3 µM (active)
same,AC50,[4],82.1 µM (active)
same,AC50,[6],63 µM (active)
same,AC50,[7],51.8 µM (active)
same,outcome,[19],inactive
same,outcome,[9],inactive
same,outcome,[10],inactive
same,AC50,[11],0.387 µM (active)
same,AC50,[13],50 µM (active)
same,AC50,[14],54.4 µM (active)
same,AC50,[15],50 µM (active)
same,AC50,[16],62.4 µM (active)
same,AC50,[17],69.5 µM (active)
CCCN(CCC)C(=O)SCC,outcome,[1],inactive
same,outcome,[2],inactive
same,AC50,[3],11.4 µM (active)
same,outcome,[4],inactive
same,outcome,[5],inactive
same,outcome,[6],inactive
same,outcome,[7],inactive
same,outcome,[8],inactive
same,outcome,[9],inactive
same,outcome,[10],inactive
same,outcome,[11],inactive
same,outcome,[12],inactive
same,outcome,[13],inactive
same,outcome,[14],inactive
same,outcome,[15],inactive
same,outcome,[16],inactive
same,outcome,[17],inactive
CCCCOC(=O)[C@@H](C)Oc1ccc(Oc2ccc(C(F)(F)F)cn2)cc1,outcome,[1],inactive
same,outcome,[2],inactive
same,outcome,[3],inactive
same,outcome,[4],inactive
same,outcome,[5],inactive
same,AC50,[6],17 µM (active)
same,outcome,[7],inactive
same,outcome,[8],inactive
same,outcome,[9],inactive
same,outcome,[10],inactive
same,outcome,[11],inactive
same,outcome,[12],inactive
same,outcome,[13],inactive
same,outcome,[14],inactive
same,outcome,[15],inactive
same,AC50,[16],34.2 µM (active)
same,outcome,[17],inactive
